Shown are actives, neighbours in structure and some others; about 6.9% of the full set was active somewhere.
KB-V1 MDR tox – KB-V1 MDR subline cytotoxicity; KB-V1 MDR cells viability, CellTiter-Glo, 72 h; Potency, µM (doses to about 46.1 µM), most hits filed as cytotoxic; 3.4% of 400,000 active; note: nearly all actives have a fitted effect of over 60% in size
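Compound-treated KB-V1 multidrug-resistant cells, 72 h, 37 degrees C; viability by CellTiter-Glo. Fitted qHTS curves give the values.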
S-ASM inh – inhibitors of human secretory acid sphingomyelinase; P17405; placental ASM, HMU-PC fluorogenic substrate, 60 min; Potency, µM (titrated, usually from 57.5 µM), most hits filed as inhibitors; 0.006% of 340,000 active
Target sequence (P17405 47-631 limits assumed): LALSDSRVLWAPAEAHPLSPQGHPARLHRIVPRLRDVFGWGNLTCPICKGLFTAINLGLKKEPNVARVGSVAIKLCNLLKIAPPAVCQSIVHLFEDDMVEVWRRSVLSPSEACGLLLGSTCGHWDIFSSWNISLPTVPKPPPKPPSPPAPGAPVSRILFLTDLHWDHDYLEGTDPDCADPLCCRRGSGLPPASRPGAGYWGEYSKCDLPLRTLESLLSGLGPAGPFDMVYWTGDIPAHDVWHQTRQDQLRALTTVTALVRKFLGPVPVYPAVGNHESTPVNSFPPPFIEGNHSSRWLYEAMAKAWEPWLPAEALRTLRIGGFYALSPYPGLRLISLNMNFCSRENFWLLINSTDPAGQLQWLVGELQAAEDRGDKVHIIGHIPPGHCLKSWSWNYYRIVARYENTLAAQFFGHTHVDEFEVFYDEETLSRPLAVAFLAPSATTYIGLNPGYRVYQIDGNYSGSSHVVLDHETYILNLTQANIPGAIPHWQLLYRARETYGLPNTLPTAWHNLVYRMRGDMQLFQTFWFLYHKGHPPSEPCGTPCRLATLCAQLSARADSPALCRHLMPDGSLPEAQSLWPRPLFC
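Fluorescence read-out (Ex 386 nm, Em 447 nm) after stopping the reaction at pH 10. Enzyme: ASM from human placenta; substrate HMU-PC0, 9 uM final; 60 min, 37 °C. Compound preincubation 10 min, ambient temperature.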
SW480 rereplic – DNA re-replication induction in SW480 cells. 1.8% of 340,000 active. Potency, µM (highest dose often 46.1 µM), actives largely listed as activators. SW480 DNA re-replication, Hoechst DNA content imaging, 48 h; note: nearly all actives have a fitted effect of over 55% in size
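Readout is total intensity of Hoechst-stained nuclei, excited at 405 nm and collected at 500-530 nm. Compound treatment lasted 48 hr at 37 C in 5% CO2 before staining.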
KB-3-1 tox – kills parental KB-3-1 adenocarcinoma cells; 1.4% of 400,000 active; Potency, µM (titrated, usually from 46.1 µM), usual class: cytotoxic; KB-3-1 viability, CellTiter-Glo ATP luminescence, 72 h; note: nearly all actives have a fitted effect of over 60% in size
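Parental KB-3-1 viability, qHTS format: 72 h compound exposure, 37 °C; CellTiter-Glo; media-only wells and DMSO plates as controls; concentration-effect fits on corrected data.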
MCF10A rereplic – induces DNA re-replication in MCF 10a normal breast cells. Potency, µM (doses to about 46.1 µM), actives largely listed as activators. 2.9% of 350,000 active. MCF 10A DNA re-replication, Hoechst nuclear intensity, 48 h; note: nearly all actives have a fitted effect of over 50% in size
Giardia kill – Giardia lamblia killing; 0.15% of 340,000 active; Giardia lamblia trophozoite viability; activity change, % at 7.66 µM, hits read low; AID 540267; in the data active = activity change below about -80%; inconclusive = between about -30% and that limit;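 note: parasites exposed to compound for two days anaerobically before the ATP read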
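Trophozoites 100 cells/well + cpd; 48 hrs, 37 deg C, anaerobic. ATPLite 1-Step added, 15-30 min RT, luminescence read (ATP-based viability).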
Each line names hits and unclear results; the compound was inactive in the other large screens; ! = not confirmed by another sample. Unless noted, calls come from the whole dose curve; as a rule, active = well fitted curve in the direction sought with a large enough effect; inconclusive = small, poorly fitted or top-dose-only effect, or another doubt; inactive = no such curve, though single readings can be large; an effect the other way counts as inactive or inconclusive.

Cc1ccc2c(CC(=O)Nc3nnc(C(C)C)s3)coc2c1C	none (no result: S-ASM inh, SW480 rereplic, MCF10A rereplic, Giardia kill)
CC1CCCCN1CCCNC(=O)c1ccc2c(c1)sc1nc(-c3ccc(F)cc3)cn12 (centres undefined)	KB-V1 MDR tox 21µM (no result: S-ASM inh, SW480 rereplic, MCF10A rereplic, Giardia kill)
Cc1cccnc1NC(=O)c1ccc([N+](=O)[O-])o1	SW480 rereplic inconclusive, Giardia kill inconclusive
Cc1ccccc1OCC(=O)NNC(=O)Nc1ccc(Cl)cc1	KB-V1 MDR tox 5.2µM, SW480 rereplic inconclusive, KB-3-1 tox 4.1µM, MCF10A rereplic 3.7µM
CCOc1ccc(NC(=O)CN(C)C(=O)C2CCCC2)cc1OCC	MCF10A rereplic 0.65µM
CCn1nc(C)c(CNC(=O)c2cc(COc3ccc(F)cc3Cl)on2)c1C	KB-V1 MDR tox inconclusive, KB-3-1 tox inconclusive
CCCC(=O)NC(c1ccccc1)c1ccc2cccnc2c1O (centres undefined)	KB-V1 MDR tox inconclusive, SW480 rereplic inconclusive, KB-3-1 tox inconclusive, MCF10A rereplic inconclusive
COc1ccc(NC(=O)CCCSc2ccccc2)cc1S(N)(=O)=O	none
O=C(COc1ccccc1C(=O)Nc1ccccc1F)Nc1ccc(Br)cc1	KB-3-1 tox inconclusive (no result: S-ASM inh, SW480 rereplic, MCF10A rereplic, Giardia kill)
COc1ccc(CCN(Cc2cccs2)S(=O)(=O)c2ccc(-n3cnnn3)c(OC)c2)cc1OC	KB-V1 MDR tox 2.6µM
CCOc1ccc(NC(=O)Cn2c(=O)n(-c3ccccc3)c(=O)c3ccc(C(=O)NCc4ccc5c(c4)OCO5)cc32)cc1	KB-V1 MDR tox inconclusive (no result: S-ASM inh, SW480 rereplic, MCF10A rereplic, Giardia kill)
c1ccc(CN2CCC(Nc3ncnc4sccc34)CC2)cc1	none
CCCCCCCCN1[C@@H](CC(C)=O)c2cc(C(F)(F)F)ccc2S1(=O)=O	KB-V1 MDR tox 18µM!, SW480 rereplic inconclusive, KB-3-1 tox inconclusive
COCCNC(=O)NC12CC3CC(CC(C3)C1)C2	none
COc1ccc(-c2cc(C(=O)OCC(=O)NC3CC3)c3ccccc3n2)cc1	none
O=C(Nc1cccc(-c2cnc3ccccc3n2)c1)c1ccccc1	none
CCOC(=O)c1cnc2ccc(OCC)cc2c1Nc1cc(Cl)c(OC)cc1OC	none (no result: S-ASM inh, SW480 rereplic, MCF10A rereplic, Giardia kill)
O=c1c2cc(N3CCOCC3)ccc2[nH]c(=S)n1Cc1ccccn1	MCF10A rereplic inconclusive
CC(C)(C)n1nnnc1C(c1cccs1)N(Cc1ccc(Cl)cc1)CC1CCCO1 (centres undefined)	KB-3-1 tox 23.1µM, MCF10A rereplic inconclusive
Nc1ncnc2c1ncn2[C@@H]1O[C@H](CO)[C@@H](O)[C@@H]1O	MCF10A rereplic 7.31µM
Cc1ccc(NS(=O)(=O)c2cccc(C(=O)N3CCCCC3)c2)cc1	KB-V1 MDR tox 11.6µM
CCC(CC)C(=O)c1c[nH]c(C(=O)NCc2ccc(F)cc2)c1	none
CCc1ccc2oc(-c3ccc(OC)cc3)cc(=Nc3c(C)n(C)n(-c4ccccc4)c3=O)c2c1	KB-V1 MDR tox 9.2µM, KB-3-1 tox inconclusive, MCF10A rereplic inconclusive
CN(Cc1ccccc1)C(=O)COC(=O)c1cc(=O)c2ccccc2o1	KB-3-1 tox inconclusive
COc1ccc(S(=O)(=O)NCCc2sc(-c3ccccc3)nc2C)cc1F	KB-V1 MDR tox inconclusive (no result: S-ASM inh, SW480 rereplic, MCF10A rereplic, Giardia kill)
Cc1ccc(-c2nc3ccccc3s2)cc1NC(=S)NC(=O)c1ccccc1	MCF10A rereplic 13µM
COC(=O)c1ccc(C(C(=O)NC2CCCCC2)N(Cc2ccc(F)cc2)C(=O)Cc2cccs2)cc1 (centres undefined)	KB-V1 MDR tox 3.7µM

Source: PubChem BioAssay (National Center for Advancing Translational Sciences (NCATS))
